Pf growth 96h – Primary qHTS for delayed death inhibitors of the malarial parasite plastid, 96 hour incubation. 320,000 tested, 6.9% active. P. falciparum luciferase reporter growth, 96 h. Potency, µM (doses to about 28.7 µM), inactives show at the top dose activity change, negative = inhibition, most hits filed as inhibitors. AID 504834, 2011; note: potency is the fitted concentration of half-maximal effect; % is set by controls: 0 for no effect and ±100 for the full control effect
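Two parasite generations (96 h, 37 C, 5% CO2) of compound exposure in infected erythrocytes (0.05% parasitemia, 2% hematocrit). Luciferase-reporter P. falciparum; decreased luminescence indicates inhibited growth, aimed at apicoplast-acting delayed death.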
HCMV antiviral – qHTS Assay for inhibitors of the human cytomegalovirus (HCMV) | activity change, negative = inhibition, % at 57.5 µM | 410,000 tested, 4.5% active | HFF cells, HCMV-luciferase reporter, 72 h; stronger effect = lower value; in the data active = activity change below about -60%; inconclusive = no clear call, values can overlap the other calls; inactive = above about -39%; note: % is set by controls: 0 for no effect and ±100 for the full control effect
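Steps: HFFs plated, 16 h 37C; compounds added; HCMV-luciferase added to MOI 1 PFU/cell; 72 h 37C; OneGlo reagent, 5 min room temperature; luminescence read, normalized to controls.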
Shiga toxin inh – A qHTS for Small Molecule Inhibitors of Shiga Toxin; 290,000 tested, 9.2% active; Vero cells, Shiga toxin protein synthesis inhibition reporter; inhibition, % at 38.7 µM; in the data active = inhibition mostly above about 28%, no sharp cut-off; inactive = mostly below about 43%; note: 0% is about no effect
Pf growth 48h – Primary qHTS for delayed death inhibitors of the malarial parasite plastid, 48 hour incubation; P. falciparum luciferase growth in erythrocytes, 48 h; Potency, µM (series often up to 28.7 µM), for the others: at the top dose activity change, negative = inhibition, most hits filed as inhibitors; 310,000 tested, 5.9% active; note: potency is the fitted concentration of half-maximal effect; % is set by controls: 0 for no effect and ±100 for the full control effect
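Luciferase-expressing P. falciparum in infected erythrocytes (2% hematocrit, 0.1% parasitemia final) in RPMI 1640/0.5% Albumax were exposed to compound for 48 hours at 37 C, 5% CO2; growth read as luminescence.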
Cycloheximide cs – Cycloheximide Counterscreen for Small Molecule Inhibitors of Shiga Toxin; cell reporter, cycloheximide protein synthesis inhibition counterscreen; max response, %; 300,000 tested, 12% active; AID 2314, 2010; in the data active = max response mostly above about 13%, no sharp cut-off; inactive = mostly below about 14%; note: read at 38.3 µM for the half of the compounds with a filed dose; 0% is about no effect
HCV inh – qHTS Assay for Inhibitors of Hepatitis C Virus (HCV); Huh7.5.1 HCVcc-Cre infection, luciferase reporter, 44 h; Potency, µM (series often up to 41.8 µM), for the others: top-dose activity change, negative = inhibition, hits mostly inhibitors; 340,000 tested, 3.4% active; note: potency is the fitted concentration of half-maximal effect; % is set by controls: 0 for no effect and ±100 for the full control effect
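Infectious HCV cell culture screen: compound-treated cells (1,000/well, pre-plated 4 h) are infected with HCVcc-Cre at roughly 0.5 moi and grown 44 h. Infection is quantified by luciferase signal after 15 min substrate incubation at room temperature.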
An asterisk follows results filed as active; ? = inconclusive; / = not tested or not shown; [ ] = another dose, or the depositor's remark. A selection: hits, their analogues and other compounds. The true share with any hit is near 21%. Unless noted, calls come from the whole dose curve; as a rule, active = well fitted inhibition curve with a large enough effect; inconclusive = small, poorly fitted or top-dose-only effect, or another doubt; inactive = no such curve, though single readings can be large or run the other way.

SMILES	Pf growth 96h	HCMV antiviral	Shiga toxin inh	Pf growth 48h	Cycloheximide cs	HCV inh
COc1cccc(Nc2c([N+](=O)[O-])cncc2[N+](=O)[O-])c1	297%	4	-8	?	-1	-6%
CCc1ccccc1NC(=O)C(C)n1c(=O)cc(C)c2c(C)nn(-c3ccccc3)c21 (stereo unspecified)	/	22	/	/	/	/
CC(C)(C)C(=O)CNS(=O)(=O)c1ccc(S(=O)(=O)NC2CC2)cc1	?	55	/	-7%	-3	4%
CCOc1ccccc1/C=C/c1onc(C)c1S(=O)(=O)N1CCC(C(=O)NC(C)(C)C)CC1	54%	-32	-5	15µM*	1	?
CC(=O)Nc1ccc(/C=C/c2nc(-c3ccccc3O)n[nH]2)cc1	50%	42	57*	8%	48*	?
COC(=O)C1=C(C)NC(=O)NC1c1cn(-c2ccccc2)nc1-c1ccc(OC)c(Br)c1 (stereo unspecified)	/	12	/	/	/	/
Cc1ccc(N2C(=O)[C@@H]3[C@H](C2=O)C2c4ccccc4C=CN2[C@@H]3C(=O)c2ccco2)cc1 (stereo partly specified)	-6%	69	29*	?	20	3%
CCn1cc(Br)c(C(=O)Nc2nccs2)n1	23%	-20	73*	24%	27*	?
COc1cc(NC(=O)COC(=O)CCc2cc(OC)c(OC)c(OC)c2)cc(OC)c1	3%	-22	3	7%	9	-27%
Cc1noc(-c2ccc(-c3noc(-c4cccc(F)c4)n3)cc2)n1	/	4	/	/	/	/
COc1ccc(C2=NOC(C(=O)Nc3ccc4c(c3)OCO4)C2)cc1OC (stereo unspecified)	-7%	38	89*	-22%	28*	1%
CCOc1ccc(N2C(=O)CC(N(CCc3ccc(S(N)(=O)=O)cc3)C(C)=O)C2=O)cc1 (stereo unspecified)	8%	0	-2	3.7µM*	-2	34%
CCCc1ccc(NC(=O)C2CCCN(c3cnccn3)C2)cc1 (stereo unspecified)	?	?	42	?	19	6%
CN1OC(C)(CC(=O)Nc2ccccc2)N=C1c1ccc(Br)cc1 (stereo unspecified)	/	-12	/	/	/	/
COC(=O)c1c(C)n(-c2ccc(OC)cc2)c2ccc(O)cc12	20%	-38	-27	12µM*	-3	11µM*
COc1cccc(CNC(=O)C2CCCCN2S(=O)(=O)c2ccc(F)cc2)c1 (stereo unspecified)	/	7	/	/	/	/
Cc1ccc(-n2c(SCc3ccc(C#N)cc3)nnc2-c2ccccn2)cc1	10µM*	-23	31	?	-3	-6%
CC1CCN(C(=O)CSc2nc(N)c(NC(=O)c3ccccc3)c(=O)[nH]2)CC1	-5%	-20	-5	0%	2	13%
CCOC(=O)c1sc2ccccc2c1S(=O)(=O)N1CCN(c2cccc(C)c2C)CC1	/	7	/	/	/	/
O=S(=O)(c1ccc(Br)cc1)c1nnn2c1nc(NCCc1ccccc1)c1sccc12	/	25	/	/	/	/
CCc1nnc(NC(=O)c2ccc(-c3ccccc3F)o2)s1	?	0	28	19%	22*	-12%
Cc1ccccc1C(=O)N1CCN(c2ccc(NC(=O)c3ccc4c(c3)OCO4)cc2)CC1	-7%	-38	-9	?	1	?
Cn1cccc1Cc1nnc(SCC(=O)Nc2ccccc2F)n1CCc1ccccc1	-2%	-10	-12	13µM*	-2	0%
COc1cc(/C=N/Nc2nc(Nc3ccccc3)nc(N3CCOCC3)n2)ccc1OC(=O)c1ccco1	?	35	39	?	35	?
C/C(CCc1ccco1)=N/NC(=O)CCC(=O)Nc1cccc(Cl)c1	24%	-30	-13	-8%	9	2%
SMILES	Pf growth 96h	HCMV antiviral	Shiga toxin inh	Pf growth 48h	Cycloheximide cs	HCV inh
COc1ccc(NC(=O)CCCSc2nc(-c3ccco3)cc(C(F)(F)F)n2)c(OC)c1	/	-11	/	/	/	/
COc1cc(SC#N)ccc1N=Cc1c(C)[nH]n(-c2ccc(C)cc2C)c1=O	?	-25	-2	?	7	-15%
CCCCOc1ccc(OCCNC(=O)c2ccco2)cc1	?	9	57*	9.3µM*	20	-8%
O=C(Nc1ccc(NC(=O)c2cccs2)c(Cl)c1)c1ccco1	34%	-18	40	34%	-3	?
O=C(CCN1C(=O)/C(=C/c2ccccc2F)SC1=S)NCCCN1CCOCC1	7%	-38	-4	?	-3	?
Cc1ccc(C)c(NC(=O)C2CC3CCC2C3)c1 (stereo unspecified)	-6%	-23	23	24%	14*	0%
CCn1c(=O)c2cc(C(=O)NC(C)C)sc2c2ccccc21	?	78	-16	-15%	-3	?
COC(=O)c1ccc2nc(NC(=O)CSCC(=O)OCC(=O)c3ccccc3)sc2c1	19%	-23	34	32%	36*	34%
CCCCNC(=S)Nc1ccc(Cl)cc1	30%	-40	45*	22%	16	0%
Cc1ccc(NC(=O)COc2ccccc2C#N)cc1S(=O)(=O)N1CCCCCC1	8.3µM*	-40	/	?	/	10µM*
CCCCCCCCN1C(=O)[C@H](CC(=O)N2CCN(C(=O)OCC)CC2)C[C@@]2(C(=O)OCC)CCCC=C12	/	20	/	/	/	/
c1ccc(N2CCN(c3ncccn3)CC2)cc1	52%	13	25	54%	22*	7%
COc1cccc(Nc2ccccc2C(=O)O)c1	?	-5	20	21%	13	20%
CC1CCN(S(=O)(=O)c2cc(C(=O)NC3(C)CCS(=O)(=O)C3)ccc2Br)CC1 (stereo unspecified)	9.3µM*	-61*	/	?	/	-1%
COc1cc(/C=N/N=C2/NC(=O)C(Cc3ccc(F)cc3)S2)ccc1O (stereo unspecified)	?	-19	84*	65%	34*	2%
NC(=O)C1CCN(c2nc(-c3ccc(Cl)cc3)cs2)CC1	-23%	/	/	?	/	/
Cc1ccc(N(CC(=O)NCc2ccc(F)cc2)S(=O)(=O)c2cccs2)cc1	4.7µM*	?	-10	/	6	9%
Cc1ccc(S(=O)(=O)Nc2ccc(Cl)cc2)cc1NC(=O)c1cc2c(s1)CCCC2	23%	?	1	17%	10	?
O=C(NCCc1ccc(F)cc1)N1CCOCC1	/	51	23	38%	18*	0%
O=S(=O)(NC1CCCCC1Nc1ccc(Cl)cc1)c1ccccc1 (stereo unspecified)	5%	-31	-11	-7%	-4	?
C=C(C)COc1ccc(-c2ncncc2-c2ccccc2OC)c(O)c1	?	-69*	1	13µM*	-2	?
CCn1c(=O)c2cc(C(=O)NCCN3CCOCC3)sc2c2ccccc21	11%	153	-9	/	-1	11µM*

Screens as filed in PubChem BioAssay.
